Source: the supplement of paper PMC10849652
About 8,800 targets were measured; listed, in parts, are those with a hit and a random draw of the rest. About 0.5% of all pairs of compound and target were hits.

How the values were obtained:
Test in all cases: log2 fold change, soluble protein after heating vs DMSO (PISA); higher = thermal stabilisation; K562 lysate, 10 uM; active = over 0.2 and 3.5 SD of the protein, either way, in both replicates (recomputed)
[1] = compound: CCn1c(C(=O)N(C2CC2)C2CC2)cc2c3c(ncn3C)c(Nc3cc(C)n(C)n3)nc21
Outline: (§1)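 A 30 min treatment with 10 μM compound was applied to crude K562 extract at 1 mg/mL protein in PBS pH 7.4 with 1 mM MgCl2. Heating for 3 min spanned 48°C-58°C, after which aliquots were pooled, adjusted to 0.5% NP-40 at 4°C and spun at 21,000xg for 90 min. TMTpro 16plex LC-MS/MS of the supernatant, with channel sums equalised, gave values recorded as log-two fold change in thermal stability against solvent controls, from duplicates.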

Tubastatin A = compound: CN1CCc2c(c3ccccc3n2Cc2ccc(C(=O)NO)cc2)C1 [Tubastatin A]
Outline: as §1

alisertib = compound: COc1cc(Nc2ncc3c(n2)-c2ccc(Cl)cc2C(c2c(F)cccc2OC)=NC3)ccc1C(=O)O [alisertib]
Outline: as §1

gefitinib = compound: COc1cc2ncnc(Nc3ccc(F)c(Cl)c3)c2cc1OCCCN1CCOCC1 [gefitinib]
Outline: as §1

vemurafenib = compound: CCCS(=O)(=O)Nc1ccc(F)c(C(=O)c2c[nH]c3ncc(-c4ccc(Cl)cc4)cc23)c1F [vemurafenib]
Outline: as §1

[2] = compound: CCCS(=O)(=O)Nc1ccc(F)c(C(=O)c2c[nH]c3ncc(Cl)cc23)c1F
Outline: as §1

barasertib = compound: CCN(CCCOc1ccc2c(Nc3cc(CC(=O)Nc4cccc(F)c4)[nH]n3)ncnc2c1)CCOP(=O)(O)O [barasertib]
Outline: as §1

[3] = compound: CC[C@@H]1C(=O)N(C)c2cnc(Nc3ccc(C(=O)NC4CCN(C)CC4)cc3OC)nc2N1C1CCCC1
Outline: as §1

volasertib = compound: CC[C@@H]1C(=O)N(C)c2cnc(Nc3ccc(C(=O)N[C@H]4CC[C@H](N5CCN(CC6CC6)CC5)CC4)cc3OC)nc2N1C(C)C [volasertib]
Outline: as §1

[4] = compound: CCn1cc(-c2ccnc3[nH]c(-c4cccc(CN(C)C)c4)cc23)c(-c2ccc(NC(=O)N(C)C)cc2)n1
Outline: as §1

[5] = compound: CN1CCC(CNc2ccc3ncc(-c4cccc(OC(F)(F)F)c4)n3n2)CC1
Outline: as §1

saracatinib = compound: CN1CCN(CCOc2cc(OC3CCOCC3)c3c(Nc4c(Cl)ccc5c4OCO5)ncnc3c2)CC1 [saracatinib]
Outline: as §1

sotrastaurin = compound: CN1CCN(c2nc(C3=C(c4c[nH]c5ccccc45)C(=O)NC3=O)c3ccccc3n2)CC1 [sotrastaurin]
Outline: as §1

alvocidib = compound: CN1CC[C@H](c2c(O)cc(O)c3c(=O)cc(-c4ccccc4Cl)oc23)[C@H](O)C1 [alvocidib]
Outline: as §1

defactinib = compound: CNC(=O)c1ccc(Nc2ncc(C(F)(F)F)c(NCc3nccnc3N(C)S(C)(=O)=O)n2)cc1 [defactinib]
Outline: as §1

[6] = compound: CNc1nc(-c2ccc3c(N)n[nH]c3c2)cc(N2C[C@@H](C(=O)NC3CCCCC3)CC[C@H]2C)n1
Outline: as §1

encorafenib = compound: COC(=O)N[C@@H](C)CNc1nccc(-c2cn(C(C)C)nc2-c2cc(Cl)cc(NS(C)(=O)=O)c2F)n1 [encorafenib]
Outline: as §1

[7] = compound: COC(=O)[C@H](CCSC)NC(=O)C1=C(C=C(C=C1)NC[C@H](CS)N)C2=CC=CC=C2
Outline: as §1

[8] = compound: COc1cc2nc(-c3cc(F)ccc3O)nc(N[C@@H]3CNC[C@H]3C(C)(C)O)c2cc1OC
Outline: as §1

[9] = compound: CNC(=O)C1=CC=CC=C1NC2=NC(=NC=C2Cl)NC3=C(C=C(C=C3)N4CCOCC4)OC
Outline: as §1

Measured: log2 fold change

MUC5AC (UniProt P98088)
inactive: [1] 0 | Tubastatin A -0.03 | alisertib -0.233 | gefitinib 0.013

NFATC4 isoform 2 (UniProt Q14934)
inactive: vemurafenib 0.081 | [2] -0.013 | barasertib 0.059 | [3] -0.05 | volasertib -0.004 | [4] 0.053 | [5] 0.068 | saracatinib 0.044 | sotrastaurin 0.026 | alvocidib -0.062 | defactinib -0.12 | [6] 0.023 | encorafenib 0.011 | [7] -0.032 | alisertib 0.048 | [8] 0.244 | gefitinib 0.132

PANK2 (UniProt Q9BZ23)
Chain of UniProt Q9BZ23 (Q9BZ23 whole entry, looked up): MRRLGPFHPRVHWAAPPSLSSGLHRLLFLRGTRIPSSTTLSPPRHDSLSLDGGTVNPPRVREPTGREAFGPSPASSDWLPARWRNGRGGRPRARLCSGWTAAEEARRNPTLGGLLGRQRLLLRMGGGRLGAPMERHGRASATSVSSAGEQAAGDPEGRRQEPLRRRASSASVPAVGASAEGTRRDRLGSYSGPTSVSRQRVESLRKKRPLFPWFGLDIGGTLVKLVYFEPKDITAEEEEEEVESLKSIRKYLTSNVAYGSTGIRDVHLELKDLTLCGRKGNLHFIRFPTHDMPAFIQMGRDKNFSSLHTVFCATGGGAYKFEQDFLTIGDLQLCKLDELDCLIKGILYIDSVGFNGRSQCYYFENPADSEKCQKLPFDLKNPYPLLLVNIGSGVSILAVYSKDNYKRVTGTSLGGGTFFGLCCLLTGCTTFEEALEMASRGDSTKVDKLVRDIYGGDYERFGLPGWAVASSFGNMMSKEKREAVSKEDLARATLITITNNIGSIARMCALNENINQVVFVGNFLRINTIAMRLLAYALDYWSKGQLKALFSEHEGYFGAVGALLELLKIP
active: alisertib 0.35
inactive: vemurafenib 0.093 | [2] -0.036 | barasertib -0.047 | [3] 0.011 | volasertib -0.086 | [1] 0.002 | [4] -0.167 | [5] -0.057 | saracatinib 0.068 | sotrastaurin 0.027 | alvocidib 0.057 | Tubastatin A 0.108 | defactinib 0.023 | [6] 0 | encorafenib -0.01 | [7] 0.014 | [8] -0.046 | gefitinib -0.233

NUB1 isoform 2 (UniProt Q9Y5A7)
inactive: sotrastaurin -0.003

PAGE4 (UniProt O60829)
Chain of UniProt O60829 (O60829 whole entry, looked up): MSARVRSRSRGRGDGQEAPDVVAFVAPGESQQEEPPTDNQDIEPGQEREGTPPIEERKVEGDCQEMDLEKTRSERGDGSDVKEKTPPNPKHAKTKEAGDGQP
inactive: [2] 0.015 | barasertib 0.108 | [3] 0.039 | volasertib 0.002 | [1] -0.042 | [4] 0.476 | [5] -0.158 | saracatinib 0.046 | sotrastaurin 0.092 | alvocidib 0.086 | Tubastatin A 0.027 | [9] -0.072 | [6] -0.038 | encorafenib -0.005 | [7] -0.086 | [8] 0.057

NRIP1 (UniProt P48552)
Chain of UniProt P48552 (P48552 whole entry, looked up): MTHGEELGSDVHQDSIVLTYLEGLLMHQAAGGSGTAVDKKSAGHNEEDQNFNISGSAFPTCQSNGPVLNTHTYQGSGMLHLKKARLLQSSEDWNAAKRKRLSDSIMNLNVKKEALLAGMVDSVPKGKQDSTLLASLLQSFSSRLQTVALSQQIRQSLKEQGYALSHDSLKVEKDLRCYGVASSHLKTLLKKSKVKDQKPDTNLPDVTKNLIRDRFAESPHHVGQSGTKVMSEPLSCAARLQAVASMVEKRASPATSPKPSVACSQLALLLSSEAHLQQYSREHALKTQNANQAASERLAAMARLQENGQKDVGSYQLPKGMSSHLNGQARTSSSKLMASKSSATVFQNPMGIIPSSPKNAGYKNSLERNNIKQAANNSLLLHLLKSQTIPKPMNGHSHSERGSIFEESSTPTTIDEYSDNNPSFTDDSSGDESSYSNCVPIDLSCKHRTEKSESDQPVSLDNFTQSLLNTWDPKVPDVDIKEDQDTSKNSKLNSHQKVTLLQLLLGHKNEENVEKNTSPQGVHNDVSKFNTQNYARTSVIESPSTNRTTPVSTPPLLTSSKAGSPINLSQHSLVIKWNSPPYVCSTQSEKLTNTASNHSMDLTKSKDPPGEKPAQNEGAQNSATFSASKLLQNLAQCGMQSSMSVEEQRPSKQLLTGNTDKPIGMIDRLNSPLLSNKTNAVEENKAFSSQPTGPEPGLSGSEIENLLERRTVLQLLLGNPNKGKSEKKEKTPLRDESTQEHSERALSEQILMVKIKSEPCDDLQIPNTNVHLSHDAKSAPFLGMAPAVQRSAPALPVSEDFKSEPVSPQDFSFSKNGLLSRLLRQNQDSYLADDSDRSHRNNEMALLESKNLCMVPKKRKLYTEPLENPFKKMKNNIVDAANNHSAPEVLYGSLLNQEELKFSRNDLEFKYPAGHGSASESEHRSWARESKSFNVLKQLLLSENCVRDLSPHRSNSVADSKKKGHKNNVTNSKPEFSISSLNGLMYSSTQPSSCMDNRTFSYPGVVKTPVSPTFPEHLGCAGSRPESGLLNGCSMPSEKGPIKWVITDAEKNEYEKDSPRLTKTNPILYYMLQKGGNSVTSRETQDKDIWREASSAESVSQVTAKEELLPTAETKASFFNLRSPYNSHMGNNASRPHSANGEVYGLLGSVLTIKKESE
active: [4] -0.651
inactive: [2] 0.024 | barasertib 0.076 | volasertib -0.055 | [1] -0.124 | [5] 0.17 | saracatinib -0.071 | sotrastaurin -0.074 | alvocidib -0.145 | Tubastatin A 0.001 | [9] -0.096 | [6] 0.291 | alisertib -0.21 | [8] 0.04 | gefitinib -0.011

MYBL2 (UniProt P10244)
Chain of UniProt P10244 (P10244 whole entry, looked up): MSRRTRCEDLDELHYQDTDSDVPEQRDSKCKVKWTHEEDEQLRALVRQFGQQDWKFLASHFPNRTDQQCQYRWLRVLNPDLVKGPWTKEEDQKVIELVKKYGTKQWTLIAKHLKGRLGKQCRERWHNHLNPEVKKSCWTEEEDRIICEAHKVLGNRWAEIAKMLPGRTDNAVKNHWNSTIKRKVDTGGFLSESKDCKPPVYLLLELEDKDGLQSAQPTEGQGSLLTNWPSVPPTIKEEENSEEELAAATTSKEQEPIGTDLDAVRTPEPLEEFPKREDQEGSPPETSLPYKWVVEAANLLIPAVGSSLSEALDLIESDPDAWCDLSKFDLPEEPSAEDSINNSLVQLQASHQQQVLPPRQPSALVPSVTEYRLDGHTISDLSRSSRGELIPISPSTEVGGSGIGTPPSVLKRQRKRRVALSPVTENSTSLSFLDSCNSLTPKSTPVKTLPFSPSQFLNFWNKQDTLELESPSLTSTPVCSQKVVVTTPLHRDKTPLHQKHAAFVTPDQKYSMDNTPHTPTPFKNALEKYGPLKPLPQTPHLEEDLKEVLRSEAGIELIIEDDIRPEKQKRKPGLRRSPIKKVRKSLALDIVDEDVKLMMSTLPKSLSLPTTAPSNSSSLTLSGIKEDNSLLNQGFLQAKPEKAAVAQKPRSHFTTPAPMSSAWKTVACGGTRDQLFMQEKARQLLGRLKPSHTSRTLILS
inactive: vemurafenib -0.07 | [3] 0.013 | [1] 0.069 | [4] 0.217 | [5] -0.296 | saracatinib 0.057 | sotrastaurin 0.043 | alvocidib 0 | Tubastatin A -0.15 | [9] 0.045 | defactinib 0.113 | [6] -0.016 | encorafenib 0.088 | [7] -0.023

P2RY1 (UniProt P47900)
inactive: [2] -0.08 | barasertib 0.034 | [3] 0.006 | volasertib -0.111 | [1] 0.022 | [4] 0.057 | [5] 0.093 | saracatinib 0.015 | alvocidib -0.025 | Tubastatin A 0.06 | [9] -0.077 | [6] -0.013 | encorafenib 0.054 | [7] 0.057 | [8] -0.068

MT-ATP8 (UniProt P03928)
Chain of UniProt P03928 (P03928 whole entry, looked up): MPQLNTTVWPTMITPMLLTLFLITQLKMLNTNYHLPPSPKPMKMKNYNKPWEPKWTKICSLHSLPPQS
active: [4] 0.711
inactive: vemurafenib 0.033 | [2] -0.036 | barasertib 0.057 | [3] 0.063 | volasertib 0.015 | [1] 0.128 | [5] -0.144 | sotrastaurin -0.084 | alvocidib 0.044 | Tubastatin A 0.072 | [9] 0.08 | defactinib 0.017 | encorafenib -0.071 | [7] -0.139 | alisertib -0.017 | [8] -0.078 | gefitinib -0.081

NAA16 (UniProt Q6N069)
Chain of UniProt Q6N069 (Q6N069 whole entry, looked up): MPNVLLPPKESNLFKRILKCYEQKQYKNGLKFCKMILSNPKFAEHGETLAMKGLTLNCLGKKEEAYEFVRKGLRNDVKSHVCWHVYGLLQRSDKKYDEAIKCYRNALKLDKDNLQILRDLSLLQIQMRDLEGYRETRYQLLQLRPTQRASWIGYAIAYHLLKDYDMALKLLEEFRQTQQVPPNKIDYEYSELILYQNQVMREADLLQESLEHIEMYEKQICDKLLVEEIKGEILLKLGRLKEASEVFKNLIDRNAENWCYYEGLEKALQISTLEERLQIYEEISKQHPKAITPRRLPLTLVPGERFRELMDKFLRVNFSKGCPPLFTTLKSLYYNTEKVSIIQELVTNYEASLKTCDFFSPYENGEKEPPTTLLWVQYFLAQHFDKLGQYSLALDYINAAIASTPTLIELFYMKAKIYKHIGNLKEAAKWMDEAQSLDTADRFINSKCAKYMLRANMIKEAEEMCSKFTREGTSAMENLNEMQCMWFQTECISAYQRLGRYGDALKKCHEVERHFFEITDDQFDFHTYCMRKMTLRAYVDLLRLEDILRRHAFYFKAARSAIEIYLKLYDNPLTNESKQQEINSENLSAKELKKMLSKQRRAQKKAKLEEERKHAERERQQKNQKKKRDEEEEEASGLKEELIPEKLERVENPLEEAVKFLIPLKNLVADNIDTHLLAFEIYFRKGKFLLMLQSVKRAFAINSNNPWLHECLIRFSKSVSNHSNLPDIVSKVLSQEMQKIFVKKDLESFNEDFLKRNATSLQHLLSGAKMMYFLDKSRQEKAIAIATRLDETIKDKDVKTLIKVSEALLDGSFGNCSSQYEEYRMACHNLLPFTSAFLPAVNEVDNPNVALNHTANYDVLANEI
inactive: [2] -0.048 | barasertib 0.246 | [3] -0.049 | volasertib -0.078 | [1] 0.057 | saracatinib -0.012 | Tubastatin A -0.097 | defactinib 0.086 | [6] -0.05 | encorafenib 0.062 | [7] 0.169 | alisertib 0.11 | [8] -0.03 | gefitinib 0.142
active: vemurafenib 0.902

MYH6 (UniProt P13533)
inactive: [2] -0.081 | barasertib 0.006 | [3] 0.215 | volasertib 0.084 | [1] -0.137 | sotrastaurin -0.017 | Tubastatin A 0.142 | [9] -0.06 | encorafenib -0.048 | [7] 0.082 | [8] 0.206

ORC1 (UniProt Q13415)
inactive: [3] 0.185 | encorafenib 0.018 | [7] -0.188

MYO10 (UniProt Q9HD67)
active: [4] 1.26
inactive: vemurafenib 0.483 | barasertib 0.171 | [1] -0.185 | [5] -0.381 | sotrastaurin -0.287 | alvocidib 0.048 | Tubastatin A 0.211 | [9] -0.012 | defactinib -0.106 | alisertib 0.021 | gefitinib 0.087

NUMB isoform 2 (UniProt P49757)
Chain of UniProt P49757 (P49757 whole entry, looked up): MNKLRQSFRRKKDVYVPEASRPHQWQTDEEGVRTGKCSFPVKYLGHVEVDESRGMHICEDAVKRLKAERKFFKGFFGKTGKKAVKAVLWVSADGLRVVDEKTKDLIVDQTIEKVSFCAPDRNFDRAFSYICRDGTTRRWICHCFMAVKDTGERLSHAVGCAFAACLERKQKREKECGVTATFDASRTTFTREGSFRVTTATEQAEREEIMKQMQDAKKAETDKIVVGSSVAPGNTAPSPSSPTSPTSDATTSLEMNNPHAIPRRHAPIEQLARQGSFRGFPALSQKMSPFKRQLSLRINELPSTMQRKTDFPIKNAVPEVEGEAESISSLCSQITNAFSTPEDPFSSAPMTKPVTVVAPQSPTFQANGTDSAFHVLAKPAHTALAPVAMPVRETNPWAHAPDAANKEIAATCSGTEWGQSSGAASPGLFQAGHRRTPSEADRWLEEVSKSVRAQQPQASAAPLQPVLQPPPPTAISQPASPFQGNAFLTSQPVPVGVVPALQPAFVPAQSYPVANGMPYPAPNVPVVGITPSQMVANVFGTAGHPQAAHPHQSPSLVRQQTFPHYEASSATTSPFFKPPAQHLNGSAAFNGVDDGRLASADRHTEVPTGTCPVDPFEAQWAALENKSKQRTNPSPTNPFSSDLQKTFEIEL
inactive: [1] -0.146 | saracatinib -0.04 | Tubastatin A -0.112 | [6] 0.158 | alisertib 0.092 | gefitinib -0.277

NDUFAF5 (UniProt Q5TEU4)
Chain of UniProt Q5TEU4 (Q5TEU4 whole entry, looked up): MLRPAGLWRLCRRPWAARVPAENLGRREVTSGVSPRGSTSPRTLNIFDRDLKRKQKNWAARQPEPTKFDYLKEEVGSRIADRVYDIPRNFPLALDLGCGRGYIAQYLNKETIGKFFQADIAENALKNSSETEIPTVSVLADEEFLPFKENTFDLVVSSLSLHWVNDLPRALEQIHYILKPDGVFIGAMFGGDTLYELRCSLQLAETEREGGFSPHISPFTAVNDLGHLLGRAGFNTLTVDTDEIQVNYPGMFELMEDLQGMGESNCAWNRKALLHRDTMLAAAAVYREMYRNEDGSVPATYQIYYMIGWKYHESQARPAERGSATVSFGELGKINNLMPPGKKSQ
inactive: vemurafenib -0.015 | [2] 0.007 | barasertib -0.032 | [3] 0.127 | volasertib 0.04 | [1] -0.103 | [4] -0.052 | [5] 0.035 | saracatinib 0.179 | sotrastaurin 0 | alvocidib -0.004 | Tubastatin A 0.12 | [9] -0.068 | defactinib -0.047 | [6] 0.175 | encorafenib 0.18 | [7] -0.065 | [8] -0.033

NOCT (UniProt Q9UK39)
Chain of UniProt Q9UK39 (Q9UK39 whole entry, looked up): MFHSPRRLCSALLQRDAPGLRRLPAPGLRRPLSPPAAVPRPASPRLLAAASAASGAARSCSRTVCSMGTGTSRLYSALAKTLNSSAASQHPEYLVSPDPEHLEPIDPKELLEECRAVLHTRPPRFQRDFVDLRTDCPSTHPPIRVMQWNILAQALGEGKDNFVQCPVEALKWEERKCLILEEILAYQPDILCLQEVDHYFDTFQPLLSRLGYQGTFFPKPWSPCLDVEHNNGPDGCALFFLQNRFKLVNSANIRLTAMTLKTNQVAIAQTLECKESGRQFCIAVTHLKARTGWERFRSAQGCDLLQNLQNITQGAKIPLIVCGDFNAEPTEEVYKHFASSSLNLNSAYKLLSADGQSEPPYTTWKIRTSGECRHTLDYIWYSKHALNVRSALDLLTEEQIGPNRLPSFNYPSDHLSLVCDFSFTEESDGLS
inactive: [2] -0.04 | [3] 0 | volasertib 0.02 | [1] 0.004 | saracatinib -0.103 | sotrastaurin -0.073 | Tubastatin A 0.012 | [9] 0.159 | [6] 0.042 | encorafenib 0.046 | [7] -0.01 | alisertib 0.009 | [8] -0.144 | gefitinib -0.088

NUDT6 (UniProt P53370)
inactive: vemurafenib 0.022 | [3] 0.091 | [1] -0.085 | saracatinib 0.05 | sotrastaurin -0.033 | Tubastatin A 0.042 | [9] 0.154 | defactinib -0.002 | [6] -0.024 | encorafenib -0.021 | [7] -0.015

NR2C2 isoform 2 (UniProt P49116)
inactive: vemurafenib -0.087 | [2] 0.049 | barasertib 0.017 | [3] -0.091 | volasertib -0.001 | [1] 0.003 | [4] 0.075 | [5] -0.074 | saracatinib -0.058 | sotrastaurin 0.002 | alvocidib 0.075 | Tubastatin A -0.045 | [9] -0.03 | defactinib 0.058 | [6] 0.1 | encorafenib -0.002 | [7] -0.022 | [8] -0.002

NR2F2 (UniProt P24468)
inactive: [2] -0.081 | barasertib 0.01 | volasertib -0.146 | [1] -0.028 | [4] 0.005 | [5] -0.216 | saracatinib 0.014 | sotrastaurin 0.013 | alvocidib -0.053 | Tubastatin A -0.154 | [9] 0.056 | [6] -0.047 | alisertib 0.072 | [8] 0.012 | gefitinib -0.077

PAPOLG (UniProt Q9BWT3)
inactive: vemurafenib -0.176 | [3] -0.04 | [1] -0.02 | [4] -0.013 | [5] -0.049 | saracatinib -0.235 | sotrastaurin 0.031 | alvocidib -0.008 | Tubastatin A 0.16 | [9] 0.003 | defactinib -0.025 | [6] 0.085 | encorafenib 0.063 | [7] 0.098 | alisertib -0.035 | gefitinib 0.062

NFAT5 isoform 4 (UniProt O94916)
inactive: barasertib -0.039 | sotrastaurin 0

PARD3B (UniProt Q8TEW8)
inactive: [4] 1.46 | [5] -0.046 | saracatinib -0.002 | alvocidib -0.125 | [9] 0.005 | [6] 0.093

PAGE2B (UniProt Q5JRK9)
Chain of UniProt Q5JRK9 (Q5JRK9 whole entry, looked up): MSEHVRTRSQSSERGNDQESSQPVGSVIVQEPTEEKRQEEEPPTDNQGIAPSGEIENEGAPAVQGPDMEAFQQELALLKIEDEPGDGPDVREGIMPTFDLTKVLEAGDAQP
inactive: vemurafenib 0.008 | [2] -0.056 | [3] -0.027 | volasertib -0.013 | [1] -0.008 | [4] -0.034 | [5] -0.239 | saracatinib 0.176 | sotrastaurin 0.05 | alvocidib 0.059 | Tubastatin A 0.175 | [9] 0.097 | defactinib 0.253 | [6] 0.072 | encorafenib 0.089 | [7] -0.001 | alisertib 0.053 | [8] -0.091 | gefitinib -0.051
